# Test results: ChEMBL document CHEMBL1961873, “Compounds: GSK PKIS; Assays: Nanosyn kinase panel” (2012)
# Columns and labels:
# [1] = target: T1, Inhibitor of nuclear factor kappa-B kinase subunit epsilon (Homo sapiens) (UniProt Q14164); conditions: at 1 µM;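 further: reported values are averaged percent inhibition figures against human IKKε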
# T1 sequence (whole entry): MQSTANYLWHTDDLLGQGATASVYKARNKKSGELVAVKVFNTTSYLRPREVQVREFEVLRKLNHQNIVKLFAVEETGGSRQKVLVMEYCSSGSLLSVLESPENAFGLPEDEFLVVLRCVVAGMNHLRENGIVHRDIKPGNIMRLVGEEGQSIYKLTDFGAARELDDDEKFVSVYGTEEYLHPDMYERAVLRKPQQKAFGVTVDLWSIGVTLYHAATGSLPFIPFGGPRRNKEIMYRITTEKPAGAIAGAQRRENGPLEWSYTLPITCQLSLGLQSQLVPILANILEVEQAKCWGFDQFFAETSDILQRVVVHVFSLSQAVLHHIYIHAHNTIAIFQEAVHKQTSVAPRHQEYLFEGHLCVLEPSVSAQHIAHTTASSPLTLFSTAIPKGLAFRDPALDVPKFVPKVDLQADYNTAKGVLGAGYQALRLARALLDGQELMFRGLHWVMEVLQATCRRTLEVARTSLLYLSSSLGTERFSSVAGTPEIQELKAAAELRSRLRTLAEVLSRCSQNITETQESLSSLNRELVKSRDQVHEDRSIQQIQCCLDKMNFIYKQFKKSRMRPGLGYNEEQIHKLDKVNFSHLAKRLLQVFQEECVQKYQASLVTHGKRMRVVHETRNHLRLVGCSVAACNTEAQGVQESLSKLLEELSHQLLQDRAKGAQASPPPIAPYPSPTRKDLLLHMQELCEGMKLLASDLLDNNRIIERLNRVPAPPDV
# [2] = target: T2, Serine/threonine-protein kinase Nek1 (Homo sapiens) (UniProt Q96PY6); conditions: at 0.1 µM
# T2 sequence (whole entry): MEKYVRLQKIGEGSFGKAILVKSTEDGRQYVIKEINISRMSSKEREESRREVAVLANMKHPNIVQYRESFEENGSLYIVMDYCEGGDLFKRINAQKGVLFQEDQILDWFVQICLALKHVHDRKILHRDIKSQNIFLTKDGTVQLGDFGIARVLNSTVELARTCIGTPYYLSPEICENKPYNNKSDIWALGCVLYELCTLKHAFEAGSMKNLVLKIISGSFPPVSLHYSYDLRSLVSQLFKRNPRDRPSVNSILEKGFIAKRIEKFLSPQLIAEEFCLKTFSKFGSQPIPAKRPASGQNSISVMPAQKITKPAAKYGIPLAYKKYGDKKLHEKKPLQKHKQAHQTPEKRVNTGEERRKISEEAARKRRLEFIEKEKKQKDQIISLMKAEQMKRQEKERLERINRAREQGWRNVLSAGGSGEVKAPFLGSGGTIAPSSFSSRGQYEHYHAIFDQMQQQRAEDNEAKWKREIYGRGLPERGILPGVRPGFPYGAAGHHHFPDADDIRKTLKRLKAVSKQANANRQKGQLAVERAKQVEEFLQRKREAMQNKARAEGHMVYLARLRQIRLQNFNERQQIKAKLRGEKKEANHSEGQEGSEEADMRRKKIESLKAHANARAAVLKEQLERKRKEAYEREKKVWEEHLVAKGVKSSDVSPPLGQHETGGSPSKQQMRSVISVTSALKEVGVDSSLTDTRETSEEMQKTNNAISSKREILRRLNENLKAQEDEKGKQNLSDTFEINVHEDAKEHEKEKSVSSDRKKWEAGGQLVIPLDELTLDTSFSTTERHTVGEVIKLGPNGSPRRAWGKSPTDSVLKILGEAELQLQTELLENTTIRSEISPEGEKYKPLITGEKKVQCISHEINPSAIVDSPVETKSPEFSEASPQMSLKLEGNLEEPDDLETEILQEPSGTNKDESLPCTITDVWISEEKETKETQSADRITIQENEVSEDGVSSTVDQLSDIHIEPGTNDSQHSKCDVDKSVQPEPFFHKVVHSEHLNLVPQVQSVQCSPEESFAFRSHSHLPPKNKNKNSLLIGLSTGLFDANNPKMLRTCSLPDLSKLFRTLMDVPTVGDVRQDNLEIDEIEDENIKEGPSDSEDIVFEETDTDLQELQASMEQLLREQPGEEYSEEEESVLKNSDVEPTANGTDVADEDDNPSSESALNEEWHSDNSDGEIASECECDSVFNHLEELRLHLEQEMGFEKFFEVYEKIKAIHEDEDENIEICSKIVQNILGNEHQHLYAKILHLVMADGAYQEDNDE
# [3] = target: T2, Serine/threonine-protein kinase Nek1 (Homo sapiens); conditions: at 1 µM
# [4] = target: T3, Serine/threonine-protein kinase Nek2 (Homo sapiens) (UniProt P51955); conditions: at 1 µM
# T3 sequence (whole entry): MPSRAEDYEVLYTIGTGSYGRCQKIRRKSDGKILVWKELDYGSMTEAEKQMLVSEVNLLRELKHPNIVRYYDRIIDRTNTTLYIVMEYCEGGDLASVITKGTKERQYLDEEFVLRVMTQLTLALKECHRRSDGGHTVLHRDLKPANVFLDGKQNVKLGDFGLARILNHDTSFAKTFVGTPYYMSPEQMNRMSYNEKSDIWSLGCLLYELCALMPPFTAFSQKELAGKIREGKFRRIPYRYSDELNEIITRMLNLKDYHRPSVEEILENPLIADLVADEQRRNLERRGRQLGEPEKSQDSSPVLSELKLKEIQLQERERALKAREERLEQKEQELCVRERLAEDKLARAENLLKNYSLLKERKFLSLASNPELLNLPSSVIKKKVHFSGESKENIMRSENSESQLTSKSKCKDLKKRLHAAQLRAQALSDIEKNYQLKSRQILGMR
# [5] = target: Serine/threonine-protein kinase Nek6 (Homo sapiens) (UniProt Q9HC98); conditions: at 0.1 µM
# [6] = target: Serine/threonine-protein kinase Nek6 (Homo sapiens) (UniProt Q9HC98); conditions: at 1 µM
# [7] = target: Serine/threonine-protein kinase Nek7 (Homo sapiens) (UniProt Q8TDX7); conditions: at 0.1 µM
# [8] = target: Serine/threonine-protein kinase Nek7 (Homo sapiens) (UniProt Q8TDX7); conditions: at 1 µM
# [9] = target: T4, Serine/threonine-protein kinase Nek9 (Homo sapiens) (UniProt Q8TD19); conditions: at 0.1 µM
# T4 sequence (whole entry): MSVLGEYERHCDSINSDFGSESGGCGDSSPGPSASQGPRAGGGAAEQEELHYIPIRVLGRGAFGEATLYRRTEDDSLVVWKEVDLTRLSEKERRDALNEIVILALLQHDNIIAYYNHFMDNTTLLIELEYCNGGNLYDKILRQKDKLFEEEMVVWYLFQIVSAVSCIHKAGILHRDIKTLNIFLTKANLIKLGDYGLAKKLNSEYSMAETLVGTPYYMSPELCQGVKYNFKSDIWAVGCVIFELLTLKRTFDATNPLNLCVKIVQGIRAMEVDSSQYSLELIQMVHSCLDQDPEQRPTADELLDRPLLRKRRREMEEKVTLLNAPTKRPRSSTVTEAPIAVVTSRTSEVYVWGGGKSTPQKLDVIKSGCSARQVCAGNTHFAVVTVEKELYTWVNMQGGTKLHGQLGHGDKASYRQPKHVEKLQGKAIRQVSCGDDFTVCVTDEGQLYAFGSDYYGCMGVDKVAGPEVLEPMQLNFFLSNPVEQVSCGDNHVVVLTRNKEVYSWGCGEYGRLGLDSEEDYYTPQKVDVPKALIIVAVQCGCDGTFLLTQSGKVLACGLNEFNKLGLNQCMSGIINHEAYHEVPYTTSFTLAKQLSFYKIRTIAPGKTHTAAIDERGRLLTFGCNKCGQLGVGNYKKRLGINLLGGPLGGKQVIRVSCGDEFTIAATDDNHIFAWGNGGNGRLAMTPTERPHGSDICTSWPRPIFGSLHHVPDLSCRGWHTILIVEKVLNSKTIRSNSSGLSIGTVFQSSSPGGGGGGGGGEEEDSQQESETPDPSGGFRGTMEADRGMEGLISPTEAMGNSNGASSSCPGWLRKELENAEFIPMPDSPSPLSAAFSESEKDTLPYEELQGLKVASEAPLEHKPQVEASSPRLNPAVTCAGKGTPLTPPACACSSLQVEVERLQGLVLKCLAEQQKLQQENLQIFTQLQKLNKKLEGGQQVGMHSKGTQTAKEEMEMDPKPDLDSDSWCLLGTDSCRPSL
# [10] = target: T4, Serine/threonine-protein kinase Nek9 (Homo sapiens); conditions: at 1 µM
# [11] = target: Serine/threonine-protein kinase PLK1 (Homo sapiens) (UniProt P53350); conditions: at 0.1 µM
# [12] = target: Serine/threonine-protein kinase PLK1 (Homo sapiens) (UniProt P53350); conditions: at 1 µM
# [13] = target: T5, Dual specificity protein kinase TTK (Homo sapiens) (UniProt P33981); conditions: at 0.1 µM
# T5 sequence (whole entry): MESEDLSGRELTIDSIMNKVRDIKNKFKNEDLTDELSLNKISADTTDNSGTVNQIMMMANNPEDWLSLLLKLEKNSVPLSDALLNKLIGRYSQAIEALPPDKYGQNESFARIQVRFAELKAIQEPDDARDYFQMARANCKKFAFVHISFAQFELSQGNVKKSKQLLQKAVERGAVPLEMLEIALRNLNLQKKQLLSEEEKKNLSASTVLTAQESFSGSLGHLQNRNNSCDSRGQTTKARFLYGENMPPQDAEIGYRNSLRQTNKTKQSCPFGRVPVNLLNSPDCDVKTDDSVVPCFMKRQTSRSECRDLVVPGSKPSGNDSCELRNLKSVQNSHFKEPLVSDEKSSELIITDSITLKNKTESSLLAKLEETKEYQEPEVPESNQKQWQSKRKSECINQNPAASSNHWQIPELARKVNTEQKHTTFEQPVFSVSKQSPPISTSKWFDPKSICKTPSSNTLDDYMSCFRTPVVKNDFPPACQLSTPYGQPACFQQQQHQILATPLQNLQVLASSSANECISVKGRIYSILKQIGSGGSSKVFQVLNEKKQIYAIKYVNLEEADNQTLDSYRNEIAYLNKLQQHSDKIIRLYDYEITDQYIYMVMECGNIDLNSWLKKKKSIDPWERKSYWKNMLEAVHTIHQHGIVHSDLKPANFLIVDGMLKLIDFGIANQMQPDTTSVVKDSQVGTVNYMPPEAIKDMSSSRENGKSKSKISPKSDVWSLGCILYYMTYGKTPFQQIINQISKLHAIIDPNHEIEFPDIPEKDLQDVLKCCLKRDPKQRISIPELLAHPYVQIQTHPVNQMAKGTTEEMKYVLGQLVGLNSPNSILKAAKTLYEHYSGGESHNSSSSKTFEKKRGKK
# [14] = system: T6, Receptor-type tyrosine-protein kinase FLT3 (Homo sapiens), P36888 [D835Y]; conditions: at 1 µM
# T6 sequence (whole entry): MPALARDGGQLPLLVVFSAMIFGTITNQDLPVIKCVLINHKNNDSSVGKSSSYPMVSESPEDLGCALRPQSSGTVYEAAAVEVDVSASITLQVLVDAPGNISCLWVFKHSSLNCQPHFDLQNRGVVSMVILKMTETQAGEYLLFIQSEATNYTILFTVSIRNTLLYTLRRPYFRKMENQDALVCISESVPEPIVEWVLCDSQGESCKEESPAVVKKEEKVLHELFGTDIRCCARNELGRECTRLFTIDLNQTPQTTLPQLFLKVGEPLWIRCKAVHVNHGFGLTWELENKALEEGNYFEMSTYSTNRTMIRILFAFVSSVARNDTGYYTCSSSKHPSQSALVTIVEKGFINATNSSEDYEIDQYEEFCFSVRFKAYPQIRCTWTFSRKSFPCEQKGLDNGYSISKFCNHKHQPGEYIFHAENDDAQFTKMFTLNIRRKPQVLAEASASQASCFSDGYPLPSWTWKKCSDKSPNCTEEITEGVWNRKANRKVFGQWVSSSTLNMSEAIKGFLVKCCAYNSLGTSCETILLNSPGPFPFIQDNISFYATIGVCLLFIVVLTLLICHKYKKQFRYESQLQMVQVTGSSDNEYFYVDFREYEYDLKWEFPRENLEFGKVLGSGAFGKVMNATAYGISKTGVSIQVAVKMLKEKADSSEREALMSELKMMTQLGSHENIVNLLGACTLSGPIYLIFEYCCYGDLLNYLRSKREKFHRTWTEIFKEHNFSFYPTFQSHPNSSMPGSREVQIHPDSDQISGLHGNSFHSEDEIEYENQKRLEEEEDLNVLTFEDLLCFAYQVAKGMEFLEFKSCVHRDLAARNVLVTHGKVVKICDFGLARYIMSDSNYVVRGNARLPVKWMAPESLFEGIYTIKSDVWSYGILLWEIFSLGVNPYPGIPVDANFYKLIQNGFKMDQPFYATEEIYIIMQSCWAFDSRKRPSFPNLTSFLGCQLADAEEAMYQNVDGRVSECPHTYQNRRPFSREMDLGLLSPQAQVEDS
# [15] = target: Macrophage colony-stimulating factor 1 receptor (Homo sapiens) (UniProt P07333); conditions: at 0.1 µM
# [16] = target: Macrophage colony-stimulating factor 1 receptor (Homo sapiens) (UniProt P07333); conditions: at 1 µM
# [17] = target: Tyrosine-protein kinase Fyn (Homo sapiens) (UniProt P06241); conditions: at 0.1 µM
# [18] = target: T3, Serine/threonine-protein kinase Nek2 (Homo sapiens); conditions: at 0.1 µM
# [19] = target: Vascular endothelial growth factor receptor 3 (Homo sapiens) (UniProt P35916); conditions: at 0.1 µM
# [20] = target: Vascular endothelial growth factor receptor 3 (Homo sapiens) (UniProt P35916); conditions: at 1 µM
# Sequence of Vascular endothelial growth factor receptor 3 (Homo sapiens) (P35916 whole entry): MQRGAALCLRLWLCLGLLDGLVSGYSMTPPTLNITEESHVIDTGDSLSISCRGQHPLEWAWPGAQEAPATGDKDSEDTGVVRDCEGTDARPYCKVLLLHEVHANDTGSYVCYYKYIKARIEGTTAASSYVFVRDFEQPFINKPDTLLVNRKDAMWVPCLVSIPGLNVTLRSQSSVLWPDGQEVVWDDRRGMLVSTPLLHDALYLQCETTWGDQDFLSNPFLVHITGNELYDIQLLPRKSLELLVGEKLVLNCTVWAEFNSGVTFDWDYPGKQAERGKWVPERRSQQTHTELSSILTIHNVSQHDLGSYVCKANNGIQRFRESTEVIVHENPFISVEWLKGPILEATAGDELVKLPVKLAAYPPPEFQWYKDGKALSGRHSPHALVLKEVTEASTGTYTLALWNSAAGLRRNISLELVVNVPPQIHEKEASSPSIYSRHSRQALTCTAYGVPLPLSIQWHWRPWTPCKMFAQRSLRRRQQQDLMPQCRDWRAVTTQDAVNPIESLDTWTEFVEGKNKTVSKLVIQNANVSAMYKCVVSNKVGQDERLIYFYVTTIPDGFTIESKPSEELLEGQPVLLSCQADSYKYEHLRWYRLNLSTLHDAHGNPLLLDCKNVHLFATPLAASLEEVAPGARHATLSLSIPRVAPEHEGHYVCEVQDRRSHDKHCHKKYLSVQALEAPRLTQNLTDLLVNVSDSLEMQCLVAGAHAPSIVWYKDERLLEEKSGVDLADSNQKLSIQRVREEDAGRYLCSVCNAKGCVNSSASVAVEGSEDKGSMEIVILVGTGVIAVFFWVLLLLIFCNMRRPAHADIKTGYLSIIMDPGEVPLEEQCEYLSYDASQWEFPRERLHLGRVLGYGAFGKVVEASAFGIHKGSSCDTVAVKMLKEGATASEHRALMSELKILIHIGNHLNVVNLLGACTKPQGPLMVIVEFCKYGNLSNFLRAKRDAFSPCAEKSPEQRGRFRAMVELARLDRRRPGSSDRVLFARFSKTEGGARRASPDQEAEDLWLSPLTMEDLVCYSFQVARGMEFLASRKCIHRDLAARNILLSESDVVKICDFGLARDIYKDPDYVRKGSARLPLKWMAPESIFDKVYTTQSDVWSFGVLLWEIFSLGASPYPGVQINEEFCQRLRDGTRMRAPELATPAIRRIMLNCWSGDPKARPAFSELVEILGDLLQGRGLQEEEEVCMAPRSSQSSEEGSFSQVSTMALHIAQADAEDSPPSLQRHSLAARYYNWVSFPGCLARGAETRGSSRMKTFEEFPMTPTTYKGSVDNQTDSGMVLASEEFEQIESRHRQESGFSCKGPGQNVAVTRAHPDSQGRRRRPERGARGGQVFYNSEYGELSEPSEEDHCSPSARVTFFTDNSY
# Sequence of Serine/threonine-protein kinase PLK1 (Homo sapiens) (P53350 whole entry): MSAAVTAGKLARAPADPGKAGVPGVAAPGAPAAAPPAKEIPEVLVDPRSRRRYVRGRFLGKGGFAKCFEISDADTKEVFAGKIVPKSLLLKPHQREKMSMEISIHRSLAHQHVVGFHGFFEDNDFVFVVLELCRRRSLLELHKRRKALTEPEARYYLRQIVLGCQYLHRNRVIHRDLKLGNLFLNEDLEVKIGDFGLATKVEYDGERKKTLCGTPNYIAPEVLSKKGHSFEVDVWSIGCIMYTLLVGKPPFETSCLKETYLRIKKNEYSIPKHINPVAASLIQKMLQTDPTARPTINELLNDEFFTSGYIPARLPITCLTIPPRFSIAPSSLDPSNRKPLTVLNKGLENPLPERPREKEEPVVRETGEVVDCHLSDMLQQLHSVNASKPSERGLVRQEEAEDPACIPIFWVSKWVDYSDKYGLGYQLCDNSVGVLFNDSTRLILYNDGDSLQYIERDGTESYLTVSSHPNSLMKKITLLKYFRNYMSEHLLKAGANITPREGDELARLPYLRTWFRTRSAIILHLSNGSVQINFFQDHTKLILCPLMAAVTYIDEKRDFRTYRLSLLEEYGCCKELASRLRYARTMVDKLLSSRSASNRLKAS
# Sequence of Macrophage colony-stimulating factor 1 receptor (Homo sapiens) (P07333 whole entry): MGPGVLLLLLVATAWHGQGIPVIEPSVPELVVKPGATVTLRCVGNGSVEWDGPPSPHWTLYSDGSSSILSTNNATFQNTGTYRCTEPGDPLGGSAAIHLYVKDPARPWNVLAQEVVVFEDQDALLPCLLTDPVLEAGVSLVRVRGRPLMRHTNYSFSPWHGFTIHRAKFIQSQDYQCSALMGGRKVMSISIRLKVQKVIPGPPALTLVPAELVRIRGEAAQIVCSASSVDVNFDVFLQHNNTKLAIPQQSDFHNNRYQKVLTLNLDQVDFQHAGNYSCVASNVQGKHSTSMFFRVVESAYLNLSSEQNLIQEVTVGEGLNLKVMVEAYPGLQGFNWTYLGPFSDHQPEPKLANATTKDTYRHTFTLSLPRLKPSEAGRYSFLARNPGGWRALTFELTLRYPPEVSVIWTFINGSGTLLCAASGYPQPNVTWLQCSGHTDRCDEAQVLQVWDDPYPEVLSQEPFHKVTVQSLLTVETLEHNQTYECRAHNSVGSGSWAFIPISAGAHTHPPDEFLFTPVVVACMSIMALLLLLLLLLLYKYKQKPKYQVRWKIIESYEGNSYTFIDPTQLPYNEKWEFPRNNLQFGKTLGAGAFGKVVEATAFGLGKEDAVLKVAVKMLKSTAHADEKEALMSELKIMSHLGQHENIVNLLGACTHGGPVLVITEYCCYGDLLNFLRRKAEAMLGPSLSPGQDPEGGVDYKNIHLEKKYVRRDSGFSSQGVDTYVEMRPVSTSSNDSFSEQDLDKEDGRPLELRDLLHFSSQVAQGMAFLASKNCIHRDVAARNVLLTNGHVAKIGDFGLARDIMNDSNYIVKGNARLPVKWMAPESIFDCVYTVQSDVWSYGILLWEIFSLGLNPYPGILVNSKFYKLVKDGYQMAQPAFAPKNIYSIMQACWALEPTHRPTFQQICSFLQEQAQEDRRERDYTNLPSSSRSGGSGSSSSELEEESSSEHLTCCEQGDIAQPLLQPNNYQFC
# Sequence of Tyrosine-protein kinase Fyn (Homo sapiens) (P06241 2-537 limits assumed): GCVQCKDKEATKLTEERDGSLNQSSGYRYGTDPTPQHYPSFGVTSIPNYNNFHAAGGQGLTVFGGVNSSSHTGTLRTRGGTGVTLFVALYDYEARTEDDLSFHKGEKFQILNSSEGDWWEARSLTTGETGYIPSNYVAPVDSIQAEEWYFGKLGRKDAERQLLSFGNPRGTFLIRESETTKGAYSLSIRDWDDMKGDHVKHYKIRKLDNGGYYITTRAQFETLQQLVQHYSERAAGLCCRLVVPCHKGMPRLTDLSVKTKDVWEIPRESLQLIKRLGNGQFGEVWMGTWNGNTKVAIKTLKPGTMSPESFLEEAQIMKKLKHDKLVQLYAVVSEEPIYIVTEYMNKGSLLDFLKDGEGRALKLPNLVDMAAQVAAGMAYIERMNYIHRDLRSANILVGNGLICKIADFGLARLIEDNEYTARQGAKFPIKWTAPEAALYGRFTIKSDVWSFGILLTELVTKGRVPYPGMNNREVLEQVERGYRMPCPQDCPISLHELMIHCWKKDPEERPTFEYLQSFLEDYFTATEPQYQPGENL
# Sequence of Serine/threonine-protein kinase Nek7 (Homo sapiens) (Q8TDX7 whole entry, looked up): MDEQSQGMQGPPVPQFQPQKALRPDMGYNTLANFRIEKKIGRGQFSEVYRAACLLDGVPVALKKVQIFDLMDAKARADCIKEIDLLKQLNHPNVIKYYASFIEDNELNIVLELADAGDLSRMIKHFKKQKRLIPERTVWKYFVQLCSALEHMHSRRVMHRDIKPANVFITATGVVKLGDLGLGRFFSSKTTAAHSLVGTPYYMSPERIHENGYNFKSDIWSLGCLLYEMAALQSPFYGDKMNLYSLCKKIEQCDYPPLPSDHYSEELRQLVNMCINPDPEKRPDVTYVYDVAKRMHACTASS
# Sequence of Serine/threonine-protein kinase Nek6 (Homo sapiens) (Q9HC98 whole entry): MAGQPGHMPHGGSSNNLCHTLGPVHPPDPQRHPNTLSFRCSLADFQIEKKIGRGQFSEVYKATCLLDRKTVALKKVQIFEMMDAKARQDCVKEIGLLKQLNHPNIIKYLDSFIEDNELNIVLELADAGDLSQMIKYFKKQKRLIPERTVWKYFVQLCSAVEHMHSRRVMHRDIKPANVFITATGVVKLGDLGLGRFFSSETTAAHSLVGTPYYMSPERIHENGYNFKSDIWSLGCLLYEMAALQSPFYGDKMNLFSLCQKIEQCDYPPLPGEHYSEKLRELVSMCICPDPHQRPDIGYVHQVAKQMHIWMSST
Structure (SMILES),inhibition [1],inhibition [2],inhibition [3],inhibition [4],inhibition [5],inhibition [6],inhibition [7],inhibition [8],inhibition [9],inhibition [10],inhibition [11],inhibition [12],inhibition [13],inhibition [14],inhibition [15],inhibition [16],inhibition [17],inhibition [18],inhibition [19],inhibition [20]
COc1cc2c(cc1Nc1nc(Nc3ccsc3C(N)=O)c3cc[nH]c3n1)N(C(=O)CN(C)C)CCC2,9.27%,0.09%,0.97%,6.67%,1.52%,-0.11%,1.7%,9.62%,1.89%,-3.87%,86.3%,97.1%,9.22%,5.44%,55%,82.8%,2.02%,–,–,–
CCn1c(-c2nonc2N)nc2c(C#CC(C)(C)O)nc(O[C@@H](CN)c3ccccc3)cc21,98.9%,1.61%,17.2%,33.5%,0.93%,-0.92%,1.12%,0.58%,3.66%,-1.03%,0.95%,0.24%,3.8%,2.22%,0.67%,1.9%,3.24%,5.29%,58.4%,93.8%
Fc1ccc(-c2ncn(C3CCNCC3)c2-c2ccnc(Oc3ccccc3)n2)cc1,3.7%,1.07%,1.73%,1.85%,7.63%,2.1%,2.34%,6.68%,2.53%,5.18%,3.38%,3.09%,6.21%,-0.44%,-0.76%,3.02%,-2.88%,3.29%,-7.44%,–
Cc1cc(-c2ccco2)cc(C)c1/C=C/c1cncc(-c2nn[nH]n2)c1,3.83%,1.34%,1.67%,1.44%,0.53%,-0.1%,–,0.89%,3.25%,1.42%,1.22%,0.57%,4.5%,-2.85%,-0.94%,2.32%,1.3%,1.03%,1.37%,2.25%
